PubChem BioAssay (NCI)
The panel holds about 83,000 compounds, 20% with a hit somewhere; the sample as a whole holds those more often.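 Testing used 96-well plates and a 48-hour single-concentration exposure. Example: -40 means 40% of the starting cells died.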 Active and inactive are the calls of the source. The calls were made as follows: active = growth percent below 10; inactive = the rest.

Columns and labels:
Experiment in all cases: NCI-60 one-dose screen, 48 h (100 = growth as untreated, 0 = no growth, -100 = all killed)
Conditions in all cases: 10 µM unless noted
T-47D breast = tested on: T-47D breast
BT-549 breast = tested on: BT-549 breast
MDA-MB-435 melanoma = tested on: MDA-MB-435 melanoma
SW-620 colon = tested on: SW-620 colon
MCF7 breast = tested on: MCF7 breast
HCT-116 colon = tested on: HCT-116 colon
HCC-2998 colon = tested on: HCC-2998 colon
KM12 colon = tested on: KM12 colon

Measured: growth

COc1cc(-c2nn(-c3cccc(NC(=O)c4ccc(N5CCOCC5)c(C(F)(F)F)c4)c3)cc2-c2ccncc2)ccc1Cl
active: MDA-MB-435 melanoma -35.1% | MCF7 breast 8.85% | HCT-116 colon 8.35% | HCC-2998 colon 8.82% | KM12 colon 5.64%
inactive: T-47D breast 27.5% | BT-549 breast 14.3% | SW-620 colon 25.2%

CCOC(=O)c1cn2c3c(cccc3c1=O)C(=O)/C(=C/c1cccc(Cl)c1Cl)C2
inactive: T-47D breast 75.5% | BT-549 breast 91.6% | MDA-MB-435 melanoma 106% | SW-620 colon 102% | MCF7 breast 96.2% | HCT-116 colon 105% | HCC-2998 colon 100% | KM12 colon 108%

COc1ccc(C(=O)N2NC(=O)/C(=C/c3cn(-c4ccccc4)nc3-c3ccccc3)N=C2c2ccccc2)cc1
inactive: T-47D breast 97.6% | BT-549 breast 106% | MDA-MB-435 melanoma 92.2% | SW-620 colon 109% | MCF7 breast 98.9% | HCT-116 colon 95.2% | HCC-2998 colon 107% | KM12 colon 99.1%

COc1ccc(CN2CCc3c(Sc4ccccc4)nc(N)nc3C2=O)c(OC)c1
inactive: T-47D breast 33.9% | BT-549 breast 23.4% | MDA-MB-435 melanoma 60.6% | SW-620 colon 81.2% | MCF7 breast 43.7% | HCT-116 colon 42.7% | HCC-2998 colon 86.2% | KM12 colon 84.9%

O=C(C1=Cc2cc3ccccc3n2Cc2cnnn21)c1ccccc1
inactive: T-47D breast 28.8% | BT-549 breast 37.5% | SW-620 colon 28.5% | MCF7 breast 35.2% | HCT-116 colon 26.7% | HCC-2998 colon 71.7% | KM12 colon 33.8%
active: MDA-MB-435 melanoma -7.53%

CCCCCCCCCCCCNC(=O)[C@H]1CSC(c2cc3ccccc3s2)N1 (stereo partly specified)
inactive: T-47D breast 52.5% | MCF7 breast 42.4% | HCC-2998 colon 61.4%
active: BT-549 breast -60.1% | MDA-MB-435 melanoma -94.6% | SW-620 colon 3.61% | HCT-116 colon -80% | KM12 colon -50.7%

CCOC(=O)C1=C(C)NC(C)=C(C(=O)OCC)C1(C)C
inactive: T-47D breast 95% | BT-549 breast 93.6% | MDA-MB-435 melanoma 116% | SW-620 colon 117% | MCF7 breast 98.9% | HCT-116 colon 100% | HCC-2998 colon 108% | KM12 colon 118%

Nc1nc(Nc2cc(Cl)cc(Cl)c2)nn1S(=O)(=O)c1ccc2ccccc2c1
inactive: T-47D breast 46% | BT-549 breast 90.7% | MDA-MB-435 melanoma 77.5% | SW-620 colon 67.6% | MCF7 breast 32.8% | HCT-116 colon 33.5% | HCC-2998 colon 68.3% | KM12 colon 21.9%

COc1cccc(/C=C/C(=O)Nc2cc(OC)c3c(c2)OCO3)c1
inactive: T-47D breast 94.7% | BT-549 breast 108% | MDA-MB-435 melanoma 78.9% | SW-620 colon 107% | MCF7 breast 102% | HCT-116 colon 100% | HCC-2998 colon 97% | KM12 colon 89.1%

CN1CCN(CCCOc2ccc3nc(Nc4ccc(Cl)c(C(F)(F)F)c4)ccc3c2)CC1
inactive: T-47D breast 76.7% | BT-549 breast 102% | MDA-MB-435 melanoma 59.6% | MCF7 breast 27.1% | HCT-116 colon 26.3% | KM12 colon 28.8%
active: SW-620 colon 0.0049% | HCC-2998 colon 6.68%

COc1cc(/C=C/C(=O)c2c(C)nc3ccccc3c2C)ccc1OCCCCOc1cc2c(cc1OC)C(=O)N1CCC[C@H]1C=N2
active: T-47D breast -64.7% | BT-549 breast -64.8% | MDA-MB-435 melanoma -34.8% | SW-620 colon -62.2% | MCF7 breast -86% | HCT-116 colon -65.9% | HCC-2998 colon -100% | KM12 colon -69.7%

COc1ccc2cc(-c3ccc(-c4ccc(C(=N)N)cc4)s3)ccc2c1
inactive: T-47D breast 91.2% | BT-549 breast 97.9% | MDA-MB-435 melanoma 108% | SW-620 colon 84.6% | MCF7 breast 73.2% | HCT-116 colon 71.3% | HCC-2998 colon 101% | KM12 colon 66.4%

Cc1c(C(N)=O)sc2c1c(=O)n(Cc1ccccc1)c1nnc(Nc3ccccc3)n21
inactive: T-47D breast 89% | BT-549 breast 123% | MDA-MB-435 melanoma 103% | SW-620 colon 108% | MCF7 breast 100% | HCT-116 colon 94.2% | HCC-2998 colon 110% | KM12 colon 93.6%

C=C1CCC2C3(C)COC(c4ccccc4)OC3CCC2(C)C1/C=C/C1=CCOC1=O (stereo unspecified)
inactive: T-47D breast 72.2% | MDA-MB-435 melanoma 31.4% | SW-620 colon 25.6% | MCF7 breast 31.8% | HCC-2998 colon 111% | KM12 colon 28.7%
active: BT-549 breast -18.3% | HCT-116 colon 8%

COc1ccc(-c2cnnn2-c2nonc2-n2cccc2)cc1OC
active: MDA-MB-435 melanoma -36.9%
inactive: T-47D breast 45.3% | BT-549 breast 60.1% | SW-620 colon 27% | MCF7 breast 30.4% | HCT-116 colon 35.6% | HCC-2998 colon 62% | KM12 colon 31.7%

O=C(Nc1cccc(-n2cc(-c3ccncc3)c(-c3ccc(Cl)c(O)c3)n2)c1)Nc1cc(C(F)(F)F)cc(C(F)(F)F)c1
active: BT-549 breast -35.9% | MDA-MB-435 melanoma -31.1% | SW-620 colon 3.32% | MCF7 breast 2.71% | HCT-116 colon -59.1% | HCC-2998 colon -56.9% | KM12 colon -50.3%
inactive: T-47D breast 12.1%

CCCCC(CC)OC(=O)C(Br)CC (stereo unspecified)
inactive: T-47D breast 103% | BT-549 breast 100% | MDA-MB-435 melanoma 109% | SW-620 colon 114% | MCF7 breast 102% | HCT-116 colon 101% | HCC-2998 colon 104% | KM12 colon 101%

CC(=O)Oc1csc(N(C(C)=O)c2cccc(C(F)(F)F)c2)n1
active: BT-549 breast -89.8%
inactive: T-47D breast 87.7% | MDA-MB-435 melanoma 98.1% | SW-620 colon 98.7% | MCF7 breast 90.8% | HCT-116 colon 86.6% | HCC-2998 colon 108% | KM12 colon 99.3%

c1coc(CNc2ccnc(Nc3ccc(OCCN4CCCCC4)cc3)n2)c1
inactive: T-47D breast 91.2% | BT-549 breast 97.5% | MDA-MB-435 melanoma 95.5% | SW-620 colon 98.7% | MCF7 breast 71.4% | HCT-116 colon 68.4% | HCC-2998 colon 99.5% | KM12 colon 84.8%

CC(C)C1=CC2=C(C=O)C[C@@H]3[C@](C)(CCC[C@@]3(C)C(=O)OCC#CCN3CCCC3)[C@H]2CC1
inactive: T-47D breast 54.7% | BT-549 breast 63.9% | MDA-MB-435 melanoma 92.8% | SW-620 colon 88% | MCF7 breast 85.7% | HCT-116 colon 50.3% | HCC-2998 colon 93.9% | KM12 colon 75.1%

C=C(C)[C@@H]1CC[C@]2(C(=O)O)CC[C@]3(C)[C@H](CC[C@@H]4[C@@]5(C)C[C@@H](CC#Cc6ccc(C(F)(F)F)cc6)[C@H](O)C(C)(C)[C@@H]5CC[C@]43C)[C@@H]12
inactive: T-47D breast 19% | BT-549 breast 36.7% | SW-620 colon 15% | HCT-116 colon 11.4% | HCC-2998 colon 18.2% | KM12 colon 15.3%
active: MDA-MB-435 melanoma -31.8% | MCF7 breast 8.54%

COc1ccc(C(=O)c2cc(OC)c(OC)c(OC)c2OC)cc1O
active: MDA-MB-435 melanoma -24%
inactive: T-47D breast 44.8% | BT-549 breast 39.8% | SW-620 colon 20.5% | MCF7 breast 17.5% | HCT-116 colon 17.9% | HCC-2998 colon 58.6% | KM12 colon 20.8%

O=C(/C=C\c1cccc([N+](=O)[O-])c1)/C=C/c1cccc([N+](=O)[O-])c1
inactive: T-47D breast 97.9% | BT-549 breast 88.9% | MDA-MB-435 melanoma 36.7% | SW-620 colon 18.9% | MCF7 breast 19% | HCC-2998 colon 97%
active: HCT-116 colon -31.2% | KM12 colon -7.25%

CNC(=S)NNC(=O)C1CC1
inactive: T-47D breast 104% | BT-549 breast 92.1% | MDA-MB-435 melanoma 114% | SW-620 colon 112% | MCF7 breast 96.9% | HCT-116 colon 101% | HCC-2998 colon 110% | KM12 colon 109%

CCCCCCCCCCCCCCCCCCNC(=O)[C@H]1CSC(c2cccs2)N1 (stereo partly specified)
active: T-47D breast -65.7% | BT-549 breast -77.4% | MDA-MB-435 melanoma -90.3% | SW-620 colon -65.5% | MCF7 breast -70.6% | HCT-116 colon -89.6% | HCC-2998 colon -82.4% | KM12 colon -70.9%

C=C[C@@H]1C[C@H](O)Cc2c(C)cc(C)cc2N1
inactive: T-47D breast 103% | BT-549 breast 96.4% | MDA-MB-435 melanoma 99.3% | SW-620 colon 99.9% | MCF7 breast 93.1% | HCT-116 colon 99.9% | HCC-2998 colon 94.2% | KM12 colon 105%

Cc1ccc(/C=C2\CN(C(=O)CCN3CCC(=NO)CC3)C/C(=C\c3ccc(C)cc3)C2=O)cc1
inactive: T-47D breast 16.4% | BT-549 breast 11.2%
active: MDA-MB-435 melanoma -39.8% | SW-620 colon -34.1% | MCF7 breast -3.62% | HCT-116 colon -74.5% | HCC-2998 colon -70.7% | KM12 colon -75.3%

CC(C)(C)OC(=O)NCCc1ccc(N=C=S)cc1
inactive: T-47D breast 41.5% | BT-549 breast 62.3% | MDA-MB-435 melanoma 71.3% | SW-620 colon 71.4% | MCF7 breast 52% | HCT-116 colon 65.5% | HCC-2998 colon 89.9% | KM12 colon 60.8%

CCOC(=O)c1ccc2c(c1)nc(-c1ccc(OCc3ccccc3)c(OC)c1)n2-c1cc(C(C)(C)C)[nH]n1
inactive: T-47D breast 65.5% | BT-549 breast 98.6% | MDA-MB-435 melanoma 85% | SW-620 colon 98% | MCF7 breast 63.1% | HCT-116 colon 62.8% | HCC-2998 colon 91% | KM12 colon 69.3%

COc1ccc(-c2nc(/C=N/Nc3cc(C)nc4ccc(Br)cc34)c(C)o2)cc1
inactive: BT-549 breast 91%
active: T-47D breast -42.1% | MDA-MB-435 melanoma -95.6% | SW-620 colon -86.6% | MCF7 breast -75.2% | HCT-116 colon -74.6% | HCC-2998 colon -67.1% | KM12 colon -90.4%

COc1cc(-c2nn(-c3cccc(NC(=O)c4ccccc4)c3)cc2-c2ccncc2)ccc1Cl
inactive: T-47D breast 21.8% | SW-620 colon 18.4% | HCC-2998 colon 20.1% | KM12 colon 12.3%
active: BT-549 breast 1.29% | MDA-MB-435 melanoma -57.9% | MCF7 breast 4.67% | HCT-116 colon 8.58%

COc1ccc(/C=C2\N=C(c3ccccc3)N(C(=O)c3ccccc3O)NC2=O)cc1
inactive: T-47D breast 96.6% | BT-549 breast 92% | MDA-MB-435 melanoma 95% | SW-620 colon 100% | MCF7 breast 92.8% | HCT-116 colon 92% | HCC-2998 colon 93.7% | KM12 colon 92%
